According to ChEMBL document CHEMBL1961873, “Compounds: GSK PKIS; Assays: Nanosyn kinase panel” (2012):

Experiments:
[1] = biological target: Tyrosine-protein kinase SYK (Homo sapiens) (UniProt P43405); settings: at 1 µM
[2] = biological target: T1, Tyrosine-protein kinase Tec (Homo sapiens) (UniProt P42680); settings: at 0.1 µM
T1 sequence (whole entry): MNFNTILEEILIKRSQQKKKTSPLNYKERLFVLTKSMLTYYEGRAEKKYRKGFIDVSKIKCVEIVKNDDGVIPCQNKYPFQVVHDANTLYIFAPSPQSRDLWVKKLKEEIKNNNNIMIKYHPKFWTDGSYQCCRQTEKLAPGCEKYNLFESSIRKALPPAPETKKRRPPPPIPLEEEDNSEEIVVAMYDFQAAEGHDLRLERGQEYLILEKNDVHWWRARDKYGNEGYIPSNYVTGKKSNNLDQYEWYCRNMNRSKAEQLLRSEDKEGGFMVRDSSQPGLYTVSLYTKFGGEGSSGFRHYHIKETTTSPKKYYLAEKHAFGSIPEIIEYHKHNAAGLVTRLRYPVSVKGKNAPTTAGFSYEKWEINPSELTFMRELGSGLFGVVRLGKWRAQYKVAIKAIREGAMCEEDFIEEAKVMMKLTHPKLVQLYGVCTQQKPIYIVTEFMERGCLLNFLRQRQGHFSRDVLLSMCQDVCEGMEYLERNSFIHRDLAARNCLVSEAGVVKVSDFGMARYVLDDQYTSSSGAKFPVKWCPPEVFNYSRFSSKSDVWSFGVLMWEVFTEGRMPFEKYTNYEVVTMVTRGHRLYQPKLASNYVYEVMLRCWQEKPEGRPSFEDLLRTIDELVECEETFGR

[3] = biological target: T1, Tyrosine-protein kinase Tec (Homo sapiens); settings: at 1 µM
[4] = biological target: Angiopoietin-1 receptor (Homo sapiens) (UniProt Q02763); settings: at 0.1 µM
[5] = biological target: Angiopoietin-1 receptor (Homo sapiens) (UniProt Q02763); settings: at 1 µM
[6] = biological target: T2, Non-receptor tyrosine-protein kinase TNK1 (Homo sapiens) (UniProt Q13470); settings: at 0.1 µM
T2 sequence (whole entry): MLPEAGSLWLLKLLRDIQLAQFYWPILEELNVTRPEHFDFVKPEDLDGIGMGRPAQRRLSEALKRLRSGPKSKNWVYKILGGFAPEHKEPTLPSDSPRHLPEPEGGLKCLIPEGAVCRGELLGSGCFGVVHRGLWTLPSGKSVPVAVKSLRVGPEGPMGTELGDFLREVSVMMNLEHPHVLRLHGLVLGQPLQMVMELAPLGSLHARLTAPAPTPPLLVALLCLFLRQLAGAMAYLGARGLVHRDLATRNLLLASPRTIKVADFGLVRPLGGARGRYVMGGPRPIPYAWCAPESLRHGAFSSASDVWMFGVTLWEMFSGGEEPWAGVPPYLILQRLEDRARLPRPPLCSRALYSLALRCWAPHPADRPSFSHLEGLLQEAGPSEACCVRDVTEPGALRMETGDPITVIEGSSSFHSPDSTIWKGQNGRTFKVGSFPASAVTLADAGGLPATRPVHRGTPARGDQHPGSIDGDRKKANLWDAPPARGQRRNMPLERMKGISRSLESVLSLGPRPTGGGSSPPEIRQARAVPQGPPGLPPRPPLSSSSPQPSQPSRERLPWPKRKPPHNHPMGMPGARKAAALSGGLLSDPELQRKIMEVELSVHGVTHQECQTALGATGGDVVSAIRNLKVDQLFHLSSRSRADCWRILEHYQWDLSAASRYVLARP

[7] = biological target: T2, Non-receptor tyrosine-protein kinase TNK1 (Homo sapiens); settings: at 1 µM
[8] = biological target: Activated CDC42 kinase 1 (Homo sapiens) (UniProt Q07912); settings: at 0.1 µM
[9] = biological target: Activated CDC42 kinase 1 (Homo sapiens) (UniProt Q07912); settings: at 1 µM
[10] = biological target: High affinity nerve growth factor receptor (Homo sapiens) (UniProt P04629); settings: at 0.1 µM;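 note: each value is a mean of replicate percent inhibition readings against TRKA kinase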
Sequence of High affinity nerve growth factor receptor (Homo sapiens) (P04629 33-796 limits assumed): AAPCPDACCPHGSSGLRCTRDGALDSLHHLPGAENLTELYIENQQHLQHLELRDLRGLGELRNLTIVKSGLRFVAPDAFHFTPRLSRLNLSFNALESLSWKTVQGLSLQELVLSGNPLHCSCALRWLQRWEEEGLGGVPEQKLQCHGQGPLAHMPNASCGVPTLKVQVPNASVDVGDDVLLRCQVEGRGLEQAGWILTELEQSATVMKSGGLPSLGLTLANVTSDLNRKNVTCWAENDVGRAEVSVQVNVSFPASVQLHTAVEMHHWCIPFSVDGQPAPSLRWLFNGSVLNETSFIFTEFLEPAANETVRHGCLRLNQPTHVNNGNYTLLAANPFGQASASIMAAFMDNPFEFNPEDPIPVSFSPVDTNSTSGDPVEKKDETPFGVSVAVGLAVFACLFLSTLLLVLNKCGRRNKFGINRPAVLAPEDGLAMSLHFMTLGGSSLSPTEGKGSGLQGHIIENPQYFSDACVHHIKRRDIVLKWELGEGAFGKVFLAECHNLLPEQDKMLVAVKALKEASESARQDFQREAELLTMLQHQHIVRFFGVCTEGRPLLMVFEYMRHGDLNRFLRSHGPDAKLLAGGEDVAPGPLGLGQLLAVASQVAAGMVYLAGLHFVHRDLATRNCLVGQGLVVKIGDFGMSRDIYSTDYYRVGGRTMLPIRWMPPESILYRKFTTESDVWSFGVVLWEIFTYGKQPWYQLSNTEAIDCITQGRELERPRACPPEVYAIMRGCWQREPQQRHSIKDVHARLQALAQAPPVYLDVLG

Sequence of Angiopoietin-1 receptor (Homo sapiens) (Q02763 whole entry): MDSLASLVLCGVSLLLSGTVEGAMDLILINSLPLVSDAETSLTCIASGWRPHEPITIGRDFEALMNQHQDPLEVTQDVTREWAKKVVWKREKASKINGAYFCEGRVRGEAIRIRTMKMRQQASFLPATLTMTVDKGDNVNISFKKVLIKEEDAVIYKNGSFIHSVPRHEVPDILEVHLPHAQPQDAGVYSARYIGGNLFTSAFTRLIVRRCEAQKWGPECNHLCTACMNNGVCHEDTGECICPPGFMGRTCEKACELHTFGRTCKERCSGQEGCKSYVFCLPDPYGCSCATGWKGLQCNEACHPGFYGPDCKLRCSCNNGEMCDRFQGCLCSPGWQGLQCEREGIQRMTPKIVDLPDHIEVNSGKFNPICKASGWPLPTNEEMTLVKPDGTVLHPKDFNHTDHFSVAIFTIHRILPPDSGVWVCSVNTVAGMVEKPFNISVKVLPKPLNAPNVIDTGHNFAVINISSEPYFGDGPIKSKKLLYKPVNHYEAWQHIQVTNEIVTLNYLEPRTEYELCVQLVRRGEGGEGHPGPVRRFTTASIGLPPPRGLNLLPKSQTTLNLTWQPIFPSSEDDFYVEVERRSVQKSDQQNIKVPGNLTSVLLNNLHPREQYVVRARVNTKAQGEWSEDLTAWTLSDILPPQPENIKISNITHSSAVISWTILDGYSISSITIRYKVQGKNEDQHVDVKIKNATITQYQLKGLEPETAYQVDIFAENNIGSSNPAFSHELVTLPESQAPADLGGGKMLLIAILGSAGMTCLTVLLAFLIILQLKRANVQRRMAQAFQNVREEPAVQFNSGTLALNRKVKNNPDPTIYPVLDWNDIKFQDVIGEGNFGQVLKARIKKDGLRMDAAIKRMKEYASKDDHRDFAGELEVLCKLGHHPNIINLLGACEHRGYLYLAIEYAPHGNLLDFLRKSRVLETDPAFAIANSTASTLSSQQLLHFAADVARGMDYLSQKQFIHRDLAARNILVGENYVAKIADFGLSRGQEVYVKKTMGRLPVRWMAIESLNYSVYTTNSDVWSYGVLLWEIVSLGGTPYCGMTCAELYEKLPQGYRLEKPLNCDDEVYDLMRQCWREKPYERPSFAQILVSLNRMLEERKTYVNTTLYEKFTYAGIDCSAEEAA
Sequence of Activated CDC42 kinase 1 (Homo sapiens) (Q07912 whole entry, looked up): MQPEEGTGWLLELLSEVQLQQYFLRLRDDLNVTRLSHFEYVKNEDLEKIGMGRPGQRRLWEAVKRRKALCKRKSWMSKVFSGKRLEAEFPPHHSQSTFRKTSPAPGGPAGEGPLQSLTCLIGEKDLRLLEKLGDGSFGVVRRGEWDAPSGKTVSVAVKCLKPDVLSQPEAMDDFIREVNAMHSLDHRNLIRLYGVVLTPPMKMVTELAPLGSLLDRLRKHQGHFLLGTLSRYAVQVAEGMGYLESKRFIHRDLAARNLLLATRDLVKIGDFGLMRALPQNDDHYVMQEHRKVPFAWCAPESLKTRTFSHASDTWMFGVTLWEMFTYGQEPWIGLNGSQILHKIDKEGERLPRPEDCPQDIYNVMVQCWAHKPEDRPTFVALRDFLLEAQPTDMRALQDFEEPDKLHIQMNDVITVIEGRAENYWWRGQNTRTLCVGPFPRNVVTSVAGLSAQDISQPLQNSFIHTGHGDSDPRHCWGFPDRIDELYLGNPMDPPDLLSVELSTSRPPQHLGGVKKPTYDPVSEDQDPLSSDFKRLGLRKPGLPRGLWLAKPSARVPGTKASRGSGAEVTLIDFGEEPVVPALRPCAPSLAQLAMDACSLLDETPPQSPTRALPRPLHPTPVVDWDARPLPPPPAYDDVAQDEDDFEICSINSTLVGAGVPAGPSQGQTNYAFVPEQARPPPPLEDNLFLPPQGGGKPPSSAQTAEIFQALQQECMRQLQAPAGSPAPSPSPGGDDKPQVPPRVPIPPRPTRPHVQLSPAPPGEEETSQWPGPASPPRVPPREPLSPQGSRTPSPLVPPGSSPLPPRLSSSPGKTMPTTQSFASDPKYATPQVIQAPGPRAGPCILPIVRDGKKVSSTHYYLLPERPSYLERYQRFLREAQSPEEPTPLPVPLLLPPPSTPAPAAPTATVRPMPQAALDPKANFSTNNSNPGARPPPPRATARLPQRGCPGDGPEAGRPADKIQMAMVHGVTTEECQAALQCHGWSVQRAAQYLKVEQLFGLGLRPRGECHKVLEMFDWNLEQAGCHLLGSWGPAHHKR

Structure (SMILES): NS(=O)(=O)c1ccc(N/N=C2\C(=O)Nc3cccc(CCc4ccncc4)c32)cc1
- inhibition [1]: -2.6%
- inhibition [2]: -0.23%
- inhibition [3]: 4.92%
- inhibition [4]: 0.8%
- inhibition [5]: 3.33%
- inhibition [6]: 12.8%
- inhibition [7]: 14.7%
- inhibition [8]: 0.97%
- inhibition [9]: 1.34%
- inhibition [10]: 6.26%

Structure (SMILES): COc1cc(N2CCN(C(C)C)CC2)ccc1Nc1nc(Nc2cccc(F)c2C(=O)O)c2cc[nH]c2n1
- inhibition [1]: -7.57%
- inhibition [2]: 4.02%
- inhibition [3]: 5.87%
- inhibition [4]: 2.04%
- inhibition [5]: 5.53%
- inhibition [6]: 8.72%
- inhibition [7]: 53.4%
- inhibition [8]: 1.91%
- inhibition [9]: 5.95%
- inhibition [10]: 4.69%

Structure (SMILES): CCn1c(-c2nonc2N)nc2cncc(C(=O)NCCNC)c21
- inhibition [1]: -6.01%
- inhibition [2]: 2.57%
- inhibition [3]: 4.27%
- inhibition [4]: 5.54%
- inhibition [5]: 7.24%
- inhibition [6]: -0.07%
- inhibition [7]: 8.48%
- inhibition [8]: 2.67%
- inhibition [9]: 2.15%
- inhibition [10]: 1.96%

Structure (SMILES): COc1ccc2ncn(-c3cc(O[C@H](C)c4ccccc4C(F)(F)F)c(C(N)=O)s3)c2c1
- inhibition [1]: 0.76%
- inhibition [2]: 1.04%
- inhibition [3]: -0.18%
- inhibition [4]: 1.94%
- inhibition [5]: 4.83%
- inhibition [6]: 1.54%
- inhibition [7]: 19.8%
- inhibition [8]: 0.19%
- inhibition [9]: 2.86%
- inhibition [10]: -0.31%

Structure (SMILES): CCOc1ccc2c(-c3ccnc(Nc4cc(OC)cc(C(F)(F)F)c4)n3)cnn2n1
- inhibition [1]: -0.62%
- inhibition [2]: 2.25%
- inhibition [3]: 7.24%
- inhibition [4]: 7.37%
- inhibition [5]: 13.5%
- inhibition [6]: 2.46%
- inhibition [7]: 12.4%
- inhibition [8]: 0.16%
- inhibition [9]: 1.19%
- inhibition [10]: 0.62%

Structure (SMILES): OCCCNc1nccc(-c2c(-c3ccc(F)cc3)nn3cc(C(F)(F)F)ccc23)n1
- inhibition [1]: 0.36%
- inhibition [2]: 3.37%
- inhibition [3]: 5.41%
- inhibition [4]: 2.38%
- inhibition [5]: 5.06%
- inhibition [6]: 0.14%
- inhibition [7]: 3.92%
- inhibition [8]: 0.22%
- inhibition [9]: 1.57%
- inhibition [10]: 3.24%

Structure (SMILES): CS(=O)(=O)Nc1ccc(-c2cc(-c3ccccc3)cc(C(N)=O)c2N)cc1
- inhibition [1]: 0.38%
- inhibition [2]: 0.8%
- inhibition [3]: 1.3%
- inhibition [4]: 0.34%
- inhibition [5]: 0.58%
- inhibition [6]: 1.13%
- inhibition [7]: 5.5%
- inhibition [8]: -0.09%
- inhibition [9]: -0.33%
- inhibition [10]: 3.2%

Structure (SMILES): COc1cccc(-n2ncc3c(N/N=C/c4ccc(C(=O)NCCN(C)C)cc4)ncnc32)c1
- inhibition [1]: 5.44%
- inhibition [2]: 4.74%
- inhibition [3]: 19.6%
- inhibition [4]: 8.62%
- inhibition [5]: 46.4%
- inhibition [6]: 25.4%
- inhibition [7]: 68.3%
- inhibition [8]: 2.34%
- inhibition [9]: 13.2%
- inhibition [10]: 6.69%

Structure (SMILES): COc1cc2c(cc1Nc1nc(Nc3cccc(F)c3C(N)=O)c3cc[nH]c3n1)N(C(=O)CN1CCN(C(C)C)CC1)CC2
- inhibition [1]: 3.08%
- inhibition [2]: 5.26%
- inhibition [3]: 1.94%
- inhibition [4]: 4.46%
- inhibition [5]: 2.66%
- inhibition [6]: 3.48%
- inhibition [7]: 22.4%
- inhibition [8]: 1.09%
- inhibition [9]: 5.91%
- inhibition [10]: 1.48%

Structure (SMILES): O=C(O[C@H]1CN[C@H](C#Cc2cc3ncnc(Nc4ccc(OCc5cccc(F)c5)c(Cl)c4)c3s2)C1)N1CCOCC1
- inhibition [1]: -2.54%
- inhibition [2]: 5.08%
- inhibition [3]: 4.41%
- inhibition [4]: 2.8%
- inhibition [5]: 7.75%
- inhibition [6]: 4.45%
- inhibition [7]: 21.9%
- inhibition [8]: 2.09%
- inhibition [9]: 2.88%
- inhibition [10]: 1.47%

Structure (SMILES): Fc1cccc(COc2ccc(Nc3ncncc3C#Cc3ccccc3)cc2Cl)c1
- inhibition [1]: -0.97%
- inhibition [2]: 4.69%
- inhibition [3]: 4.11%
- inhibition [4]: 1.87%
- inhibition [5]: 2.11%
- inhibition [6]: 1.37%
- inhibition [7]: 9.13%
- inhibition [8]: 1.84%
- inhibition [9]: 3.24%
- inhibition [10]: 2.85%

Structure (SMILES): CNC(=O)c1sc(-n2cnc3cc(OC)c(OC)cc32)cc1OCc1ccccc1C(F)(F)F
- inhibition [1]: -4%
- inhibition [2]: 1.74%
- inhibition [3]: 9.64%
- inhibition [4]: 2.19%
- inhibition [5]: 9.86%
- inhibition [6]: 4.58%
- inhibition [7]: 29.1%
- inhibition [8]: 1.43%
- inhibition [9]: 4.41%
- inhibition [10]: 1.34%

Structure (SMILES): CC1=C(C(=O)Nc2ccc3[nH]nc(C)c3c2)C(c2ccc(C(F)(F)F)cc2)CC(=O)N1 (stereo not given)
- inhibition [1]: -0.48%
- inhibition [2]: 4.4%
- inhibition [3]: 8.29%
- inhibition [4]: 1.71%
- inhibition [5]: 6.96%
- inhibition [6]: 6.09%
- inhibition [7]: 31.3%
- inhibition [8]: 3.49%
- inhibition [9]: 27.4%
- inhibition [10]: 4.41%

Structure (SMILES): CCN1CCC(C(=O)Nc2n[nH]c3nnc(-c4cccc(F)c4F)cc23)CC1
- inhibition [1]: 0.2%
- inhibition [2]: -1.63%
- inhibition [3]: 0.37%
- inhibition [4]: 1.84%
- inhibition [5]: 2.91%
- inhibition [6]: 1.54%
- inhibition [7]: 0.05%
- inhibition [8]: -0.13%
- inhibition [9]: 0.07%
- inhibition [10]: 1.95%

Structure (SMILES): CS(=O)(=O)CCNCc1ccoc1-c1ccc2ncnc(Nc3ccc(OCc4ccccc4)cc3)c2c1
- inhibition [1]: 0.23%
- inhibition [2]: 0.03%
- inhibition [3]: 3.04%
- inhibition [4]: 1.86%
- inhibition [5]: 4.86%
- inhibition [6]: 1.08%
- inhibition [7]: 5.74%
- inhibition [8]: 0.06%
- inhibition [9]: 0.6%
- inhibition [10]: 1.31%

Structure (SMILES): FC(F)(F)CNc1nccc(-c2cnn3ncccc23)n1
- inhibition [1]: -3.33%
- inhibition [2]: 0.22%
- inhibition [3]: 2.62%
- inhibition [4]: 1.95%
- inhibition [5]: 3.61%
- inhibition [6]: 0.51%
- inhibition [7]: 4.99%
- inhibition [8]: 0.71%
- inhibition [9]: -0.17%
- inhibition [10]: -0.41%

Structure (SMILES): c1cnn2ncc(-c3ccnc(NCCCN4CCOCC4)n3)c2c1
- inhibition [1]: 0.5%
- inhibition [2]: 2.64%
- inhibition [3]: 3.12%
- inhibition [4]: 2.79%
- inhibition [5]: 3.09%
- inhibition [6]: 1.04%
- inhibition [7]: -1.51%
- inhibition [8]: 0.23%
- inhibition [9]: -0.49%
- inhibition [10]: 2.69%

Structure (SMILES): CS(=O)(=O)CCNCc1ccc(-c2ccc3ncnc(Nc4ccc(OCc5ccccc5)cc4)c3c2)o1
- inhibition [1]: -0.71%
- inhibition [2]: 1.49%
- inhibition [3]: 7.43%
- inhibition [4]: 1.24%
- inhibition [5]: 4.15%
- inhibition [6]: 3.51%
- inhibition [7]: 16.6%
- inhibition [8]: 1.73%
- inhibition [9]: 2.69%
- inhibition [10]: 1.91%

Structure (SMILES): O=C(O[C@H]1CN[C@H](C#Cc2cc3ncnc(Nc4ccc5c(ccn5Cc5cc(F)ccc5F)c4)c3s2)C1)N1CCOCC1
- inhibition [1]: 0.11%
- inhibition [2]: 4.74%
- inhibition [3]: 7.34%
- inhibition [4]: 3.18%
- inhibition [5]: 10.8%
- inhibition [6]: 2.48%
- inhibition [7]: 1.5%
- inhibition [8]: 0.66%
- inhibition [9]: 0.98%
- inhibition [10]: 1.93%
